PAFAH1B3 inh: inhibitors of human PAFAH1B3. Q15102. recombinant PAFAH1B3, FP-rhodamine probe, fluorescence polarization. inhibition, % at 3.39 µM. 0.28% of 340,000 active;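 active = inhibition above the screen-wide average of all tested compounds plus 3 SD, cut at about 25% in these data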;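 note: 0% = enzyme with DMSO only and 100% = wells lacking PAFAH1B3 protein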
Target sequence (Q15102 whole entry, looked up): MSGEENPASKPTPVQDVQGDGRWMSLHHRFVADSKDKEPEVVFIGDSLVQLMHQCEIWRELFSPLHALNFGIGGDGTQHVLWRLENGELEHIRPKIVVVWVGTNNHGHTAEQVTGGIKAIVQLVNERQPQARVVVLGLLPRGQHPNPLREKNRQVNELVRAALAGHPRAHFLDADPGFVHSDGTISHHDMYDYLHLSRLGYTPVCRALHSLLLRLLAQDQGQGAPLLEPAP
PAFAH1B2 FP inh: blocks human PAF acetylhydrolase 1b catalytic subunit 2; recombinant PAFAH1B2, FP-rhodamine activity probe, fluorescence polarization; P68402; 1.2% of 340,000 active; AID 492953; inhibition, % at 3.39 µM;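 active = inhibition above the mean of all tested compounds plus 3 SD, cut at about 24% in these data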;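 note: 0% = enzyme with DMSO and 100% = wells lacking PAFAH1B2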
Target sequence (P68402 whole entry, looked up): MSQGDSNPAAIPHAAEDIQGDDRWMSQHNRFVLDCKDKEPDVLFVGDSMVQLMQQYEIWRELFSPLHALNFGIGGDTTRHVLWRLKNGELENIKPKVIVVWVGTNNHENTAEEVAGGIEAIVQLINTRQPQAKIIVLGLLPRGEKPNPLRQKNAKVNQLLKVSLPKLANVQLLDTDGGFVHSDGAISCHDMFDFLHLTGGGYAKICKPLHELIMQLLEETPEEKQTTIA
PAFAH2 FP inh: PAFAH2 (human) inhibition. AID 492956. inhibition, % at 3.39 µM. 0.99% of 340,000 active. Q99487. recombinant PAFAH2, FP-rhodamine activity probe, fluorescence polarization;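 active = inhibition above the mean over all tested compounds plus 3 SD, cut at about 30% in these data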;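 note: inhibitors block probe labeling of enzyme so polarization drops; 0% = enzyme with DMSO and 100% = wells lacking PAFAH2 protein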
pPAFAH FP inh: inhibitors of human plasma PAF acetylhydrolase (pPAFAH) | Q13093 | recombinant pPAFAH, FP-rhodamine probe fluorescence polarization | inhibition, % at 3.39 µM | 1.5% of 330,000 active | AID 463082;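 active = inhibition above the mean inhibition across the screen plus 3 SD, cut at about 25% in these data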;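 note: inhibitors block binding of the rhodamine activity-based probe so polarization drops; 0% = enzyme with DMSO and 100% = wells lacking pPAFAH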
PP5 primary: blocks human protein phosphatase 5 activity; P53041; purified PP5c, OMFP substrate fluorescence; inhibition, % at 6.7 µM; 0.18% of 320,000 active;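 active = inhibition above the campaign's mean inhibition across all tested compounds plus 3 SD, cut at about 9.5% in these data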;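 note: 0% = DMSO only and 100% = 100 µM cantharidin control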
PP1 counter: blocks human PP1-alpha phosphatase, a PP5 counter-screen. P62136. purified PP1alpha, OMFP fluorescence. inhibition, % at 6.7 µM. 0.9% of 320,000 active. AID 2235;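 active = inhibition above the mean inhibition of all tested compounds plus 3 SD, computed separately for each screening campaign, cut at about 15% in these data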
PP1 inh confirm: human PP1 phosphatase inhibition, confirmation. 52% of 1,900 active. shares compounds with PP1 counter. inhibition, % at 6.7 µM. purified PP1alpha, OMFP substrate fluorescence;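 active = mean PP1 inhibition above a set limit taken from the earlier primary screen, cut at about 15% in these data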
PP5 inh counter: inhibits human PP5 phosphatase in PP1 counter-screen; purified PP5c, OMFP fluorescence; 4% of 1,900 active; AID 2360; shares compounds with PP1 counter; inhibition, % at 6.7 µM;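 active = mean PP5 inhibition over triplicate wells above about 9.5% taken from the earlier PP1 screen, limit read from the data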
An asterisk follows results filed as active; x = no result given. Sampled rows, rich in hits. Any-hit rate of the full collection: about 3.4%.

SMILES | PAFAH1B3 inh | PAFAH1B2 FP inh | PAFAH2 FP inh | pPAFAH FP inh | PP5 primary | PP1 counter | PP1 inh confirm | PP5 inh counter
Cn1c(=O)c2[nH]c(SCCN3CCOCC3)nc2n(C)c1=S | 6 | 5 | 6 | x | x | x | x | x
CCOP1(=O)OCC2OC(n3cnc4c(N)ncnc43)C(O)C2O1 (stereo not drawn) | 8 | -4 | 8 | -3 | 2 | 2 | x | x
O=C(N=Nc1c(O)[nH]c2ccc([N+](=O)[O-])cc12)c1ccccc1[N+](=O)[O-] | 3 | 6 | 12 | 9 | 1 | 3 | x | x
Cc1ccccc1Nc1nnc(SCc2nc3ccccc3c(=O)[nH]2)s1 | x | x | x | -1 | 1 | 22* | 2 | -8
COc1ccc2cc3c(N)nn(C(=O)Cc4ccc(Cl)cc4)c3nc2c1 | 0 | 7 | -11 | -4 | 1 | 21* | 12 | -4
COc1cccc(CC(=O)n2nc(N)c3cc4ccc(OC)cc4nc32)c1 | -7 | 4 | -6 | -3 | 2 | 1 | x | x
COc1ccccc1CNC(=O)C(Cc1c[nH]c2ccccc12)NC(=O)OCc1ccccc1 (stereo not drawn) | -5 | 5 | -5 | 7 | -2 | 7 | x | x
Cc1ccc2nc(/N=C(\N)NC(=O)NC3CCCCC3)nc(C)c2c1 | x | x | x | 11 | 2 | 22* | 33* | 1
Cc1ccc(-c2cc(C(=O)NCCCn3ccnc3)c3cc(Br)ccc3n2)o1 | 9 | -6 | 1 | 13 | 0 | 32* | -8 | -6
O=C(CC(NC(=O)c1ccccc1Cl)c1ccccc1)NCCc1ccc(Cl)cc1 (stereo not drawn) | -10 | 9 | -11 | -4 | -2 | 19* | 6 | -1
Oc1c(CN2CCN(c3ccccn3)CC2)cc(Cl)c2cccnc12 | 6 | 2 | -1 | -1 | 3 | 26* | 30* | -5
Cc1cc(N/N=C/c2ccc(Cl)cc2)nc(NCc2ccccc2)n1 | 3 | 0 | -6 | 2 | 6 | 19* | 2 | -1
CCOC(=O)C1CCN(C(=O)COC(=O)CCOc2ccc(C)cc2)CC1 | -1 | 3 | 11 | -1 | 3 | 3 | x | x
O=C(N/N=C/c1ccc(OCc2ccccc2)cc1)c1ccncc1 | 5 | 6 | 1 | -9 | 2 | -1 | x | x
CCOc1ccccc1C(=O)NCC(=O)NCC(c1ccc(OC)cc1)N1CCOCC1 (stereo not drawn) | 2 | -1 | -1 | 0 | -1 | 23* | -2 | -3
Nc1nn2c(-c3ccccc3)cc(=O)[nH]c2c1N=Nc1ccc(O)cc1 | 16 | 14 | 29 | 27* | 3 | 28* | 20* | 1
O=C(Nc1ccc2oc(-c3ccncc3)nc2c1)c1ccc2c(c1)OCO2 | 2 | 1 | 13 | 7 | 1 | 30* | 25* | 1
COc1ccc(-c2csc(NC(=O)CCN3C(=O)C4CC=CCC4C3=O)n2)cc1OC (stereo not drawn) | 4 | 2 | 0 | 5 | 6 | 26* | -4 | -2
COCC(C)NC(=O)/C=C/c1ccc(OC)cc1 (stereo not drawn) | 5 | 1 | -6 | -4 | 5 | -5 | x | x
CCOC(=O)c1ccc(NC(=S)N(CCCN2CCCCC2)Cc2ccco2)cc1 | -2 | -3 | -8 | 2 | 1 | -1 | x | x
CCN(Cc1ccccc1)c1ccc(/C=N/N=C(N)N)cc1 | 7 | 25* | 5 | 7 | 2 | 18* | 3 | -1
COc1ccc(-c2noc(N3CCC(C(=O)Nc4ccc(F)cc4F)CC3)n2)cc1 | 9 | 3 | 1 | -3 | 1 | 1 | x | x
c1cc2cn[nH]c2cc1NC1CCCCCC1 | 4 | 0 | 6 | 5 | 2 | 2 | x | x
COc1ccc(-c2cc(OC(=O)c3ccc(F)cc3)c3c(C)oc(C)c3c(=O)c2)cc1 | x | x | x | 13 | 2 | 12 | x | x
O=C(COC(=O)c1ccccc1SCC(=O)N1CCCC1)NC1CCS(=O)(=O)C1 (stereo not drawn) | -5 | -2 | -2 | -2 | -1 | -3 | x | x
SMILES | PAFAH1B3 inh | PAFAH1B2 FP inh | PAFAH2 FP inh | pPAFAH FP inh | PP5 primary | PP1 counter | PP1 inh confirm | PP5 inh counter
Cc1ccc(N(CC(=O)NCCc2ccccc2)C(=O)CCC(=O)Nc2cc(C)ccn2)cc1 | 3 | 6 | -3 | 6 | 5 | 4 | x | x
COc1cc(-c2nnc3n(CCc4ccccc4)c(=O)c4ccccc4n23)cc(OC)c1OC | -6 | 3 | 4 | -1 | 2 | -4 | x | x
Cc1c(NC(=O)C(C)OC(=O)CCc2c[nH]c3ccccc23)c(=O)n(-c2ccccc2)n1C (stereo not drawn) | 6 | 5 | 4 | 2 | -1 | 0 | x | x
O=C(OCC(=O)N1CCN(C(=O)c2ccco2)CC1)c1cc(-c2ccco2)nc2ccccc12 | 3 | 5 | 52* | 31* | 2 | 22* | 13 | -5
COc1ccc(N)c2c1C(=O)c1ccccc1C2=O | 13 | 13 | 27 | 17 | 2 | 4 | x | x
Cc1ccc(CCSCC(=O)O)cn1 | 6 | 6 | 6 | -5 | 0 | -2 | x | x
C=CCn1cnc2c(sc3nc(C)cc(C)c32)c1=O | 1 | 0 | 3 | 3 | 1 | -5 | x | x
Cc1ccc(N(CC(=O)NCc2ccccc2)C(=O)CCC(=O)Nc2ccccn2)c(C)c1 | 2 | 5 | 1 | 7 | 0 | -5 | x | x
O=C(Nc1nnc(C2CC2)o1)c1ccc(S(=O)(=O)N2CCCCC2)cc1 | 5 | 5 | 4 | 6 | 1 | 20* | 8 | 0
Cc1ccc2cccc(OC(=O)c3ccc4c(c3)OCCO4)c2n1 | 7 | 1 | -8 | 6 | 1 | 1 | x | x
CCN1CCN(c2ncnc3c2nnn3Cc2ccccc2)CC1 | -1 | 2 | -2 | 1 | 2 | 0 | x | x
COc1cccc(NC(=O)c2ccc3c(c2)N(CC(=O)N2CCOCC2)C(=O)C(C)(C)O3)c1 | 10 | 1 | 0 | -1 | -2 | -1 | x | x
O=C(NC(=S)Nc1ccccc1Br)c1ccc2c(c1)OCO2 | 9 | -3 | 5 | 2 | 2 | 2 | x | x
O=C(COC(=O)Cc1c(Cl)cccc1Cl)NC1CCCC1 | 0 | 6 | 10 | 0 | x | x | x | x
CC(C)OC(=O)CC(=O)c1sc2nc3c(cc2c1N)CN(C)CC3 | x | x | x | 14 | 5 | 23* | 7 | 20*
CCc1nnc(NC(=O)c2ccc(S(=O)(=O)N(CC)Cc3ccccc3)cc2)o1 | 2 | 9 | 4 | 4 | -4 | 36* | 32* | 0
CCCCC1=CC2=CC(=O)C(C)(OC(=O)CC)C(=O)C2=CN1CCc1c[nH]c2ccccc12 (stereo not drawn) | -1 | 2 | -3 | 21 | 1 | 20* | 3 | 8
CCOC(=O)C1CCCN(c2nc3ccccc3nc2C(C#N)C(=O)OCC)C1 (stereo not drawn) | 6 | -8 | -5 | 3 | 4 | 21* | 1 | 1
Cc1cc(NC(=O)CSc2ccc3nnc(-c4ccc(F)cc4)n3n2)no1 | 4 | -1 | -9 | -1 | 0 | 2 | x | x
O=C(CCC1CCCN(C(=O)Cc2cccc(F)c2)C1)N1CCN(c2ccccn2)CC1 (stereo not drawn) | 4 | -2 | 7 | 6 | 0 | -1 | x | x
